GPT2 inhibitor – Primary qHTS assay for inhibitors of Glutamate pyruvate transaminase 2 (GPT2). 0.25% of 100,000 active. Alanine aminotransferase 2 (Homo sapiens), Q8TD30. Recombinant GPT2, coupled pyruvate oxidase/HRP Amplex Red fluorescence. Potency, µM (highest dose often 57.7 µM), usual class: inhibitors; note: nearly all actives have a fitted effect of over 60% in size
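Fluorescence of coupled pyruvate oxidase/HRP/Amplex Red system (50uM Amplex, 30 min, dark) reports pyruvate formed by GPT2. Enzyme reaction: 10ng/uL GPT2, 2mM L-alanine, 250uM a-KG, 30 min room temperature, pH 7.5; 50uM AOA control.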
HEK293 tox – Cytotoxic Profiling in HEK 293 Cell Line of Diverse Libraries Using Quantitative High-Throughput Screening; HEK 293 viability, ATP luminescence (CellTiter-Glo), 48-72 h; 6.6% of 94,000 active; Potency, µM (titrated, usually from 115 µM), usual class: inhibitors; note: nearly all actives have a fitted effect of over 60% in size
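CellTiter-Glo luminescence (cellular ATP) was read after 48 or 72 hr of compound exposure at 37 degree Celsius. Cells were HEK 293 plated at 250 cells/well.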
hNpr1 antagonist – Natriuretic polypeptide receptor (hNpr1) antagonism - Primary qHTS. Potency, µM (doses to about 46.3 µM), usual class: inhibitors. 1.6% of 76,000 active. HEK293 hNpr1 GloSensor cGMP, ANP-stimulated luminescence; calls by dose curve; note: nearly all actives have a fitted effect of over 60% in size
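HEK293 cells stably expressing human Npr1 and cGMP GloSensor pGS-40F, loaded 2 h with 2% GloSensor reagent, given compound 30 min at room temperature. Luminescence read before and 20 min after 0.1 nM hNppA.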
Luciferase inh – Firefly luciferase inhibition profiling of diverse chemical library using quantitative high-throughput screening; 2.5% of 76,000 active; Luciferin 4-monooxygenase (Photinus pyralis), P08659; Potency, µM (series often up to 115 µM), usual class: inhibitors; purified P. pyralis luciferase, luminescence, biochemical; note: nearly all actives have a fitted effect of over 65% in size
Target sequence (P08659 whole entry, looked up): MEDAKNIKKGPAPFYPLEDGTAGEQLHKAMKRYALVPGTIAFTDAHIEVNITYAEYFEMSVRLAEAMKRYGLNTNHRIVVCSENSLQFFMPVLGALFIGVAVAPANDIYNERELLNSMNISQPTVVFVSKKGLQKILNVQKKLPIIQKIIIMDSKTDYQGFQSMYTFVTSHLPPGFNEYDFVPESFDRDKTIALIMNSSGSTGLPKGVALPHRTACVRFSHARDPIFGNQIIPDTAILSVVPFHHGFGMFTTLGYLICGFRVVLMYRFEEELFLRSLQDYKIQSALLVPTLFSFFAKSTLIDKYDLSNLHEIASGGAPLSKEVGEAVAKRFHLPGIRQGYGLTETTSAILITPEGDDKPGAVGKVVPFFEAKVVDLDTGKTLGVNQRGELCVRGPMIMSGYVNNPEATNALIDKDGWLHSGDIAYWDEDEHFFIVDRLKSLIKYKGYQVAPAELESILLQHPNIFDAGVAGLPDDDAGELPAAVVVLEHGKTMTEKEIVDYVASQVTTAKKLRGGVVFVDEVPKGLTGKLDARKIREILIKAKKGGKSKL
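FLuc 10nM, D-luciferin 10uM, ATP 10uM, Mg acetate 10mM, Tris acetate pH 7.5, Tween/BSA; cpd qHTS; enzyme added last; CCD luminescence.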
3T3 cytotox – Cytotoxic Profiling in NIH 3T3 Cell Line of Diverse Libraries Using Quantitative High-Throughput Screening; NIH 3T3 viability, CellTiter-Glo ATP luminescence, 48-72 h; Potency, µM (top dose mostly 96.7 µM), usual class: inhibitors; 4.3% of 94,000 active; note: nearly all actives have a fitted effect of over 55% in size
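Cells were seeded at 400 per well, treated with pin-transferred compound, and kept 48 or 72 hr at 37 °C before CellTiter-Glo addition and luminescence imaging of cellular ATP.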
Npr1 antag conf – Natriuretic polypeptide receptor (hNpr1) antagonism - Confirmation. shares compounds with hNpr1 antagonist. HEK293 hNpr1 cGMP GloSensor luminescence, ANP-stimulated. Potency, µM (highest dose often 57.6 µM), hits mostly inhibitors. 76% of 1,400 active. AID 1347044, 2019; calls by dose curve; note: nearly all actives have a fitted effect of over 70% in size
NPR2 antag – Natriuretic polypeptide receptor (hNpr2) antagonism - Subtype selectivity assay | 67% of 1,400 active | HEK293 hNpr2 GloSensor cGMP luminescence, CNP-stimulated | Potency, µM (highest dose often 57.6 µM), hits mostly inhibitors | shares compounds with hNpr1 antagonist; calls by dose curve; note: nearly all actives have a fitted effect of over 70% in size
FLuc inh counter – Natriuretic polypeptide receptor (hNpr1) antagonism - Confirmation firefly luciferase (FLuc) inhibition counterscreen. Potency, µM (doses to about 57.6 µM), actives largely listed as inhibitors. 0.7% of 1,400 active. purified FLuc enzyme, luminescence, Km substrate. shares compounds with hNpr1 antagonist
GloSensor ctrl – Natriuretic polypeptide receptor (hNpr1) antagonism - Counterscreen GloSensor control cell line | shares compounds with hNpr1 antagonist | HEK293 GloSensor cGMP, SNP-stimulated, luminescence | Potency, µM (highest dose often 57.6 µM), hits mostly inhibitors | 69% of 1,400 active | AID 1347051, 2019; calls by dose curve; note: nearly all actives have a fitted effect of over 70% in size
Each line names hits and unclear results; the compound was inactive in the other large screens (follow-up assays come after a bar, where shown). Sampled rows, rich in hits. Any-hit rate of the full collection: about 10%. Unless noted, calls come from the whole dose curve; as a rule, active = well fitted curve in the direction sought with a large enough effect; inconclusive = small, poorly fitted or top-dose-only effect, or another doubt; inactive = no such curve, though single readings can be large; an effect the other way counts as inactive or inconclusive.

O=C1CC2(CCN(Cc3ccccc3)CC2)Oc2ccccc2N1c1ccccc1	HEK293 tox inconclusive
CS(=O)(=O)c1ccc(CNC[C@H]2COCc3nc4cc(F)ccc4n32)cc1	HEK293 tox inconclusive, 3T3 cytotox inconclusive
O=C(NC1CCCc2c1[nH]c1ccc(F)cc21)c1ccncc1 (configuration not stated)	GPT2 inhibitor inconclusive, HEK293 tox inconclusive, 3T3 cytotox inconclusive
COCCNC(=O)c1cn2cc(-c3ccc(C(F)(F)F)cc3)sc2n1	HEK293 tox inconclusive, 3T3 cytotox inconclusive (no result: hNpr1 antagonist, Luciferase inh)
COc1ccccc1N1CCN(C(=O)c2noc(-c3ccc(C)cc3)n2)CC1	3T3 cytotox inconclusive
COc1ccccc1C(=O)N1CCC(Cc2nc(C(C)C)no2)CC1	HEK293 tox inconclusive
CNCc1ccc(F)cc1	none (no result: hNpr1 antagonist, Luciferase inh)
CC(C)c1noc(-c2cn(C3CCCN(C(=O)c4cccc5[nH]ccc45)C3)nn2)n1 (configuration not stated)	HEK293 tox inconclusive, hNpr1 antagonist 13µM, 3T3 cytotox inconclusive | Npr1 antag conf 27µM | NPR2 antag inconclusive | FLuc inh counter inactive | GloSensor ctrl 22µM
O=C1c2ccccc2CN1C1CCN(Cc2ccc(C(F)(F)F)cc2)CC1	HEK293 tox inconclusive, 3T3 cytotox inconclusive (no result: hNpr1 antagonist, Luciferase inh) | Npr1 antag conf 22µM | NPR2 antag 24µM | FLuc inh counter inactive | GloSensor ctrl 19µM
O=C(Nc1ccc(Cl)cc1)c1nc2c(o1)CCN(Cc1ccncc1)CC2	HEK293 tox inconclusive, hNpr1 antagonist 1.3µM, 3T3 cytotox inconclusive | Npr1 antag conf 3.5µM | NPR2 antag 3.5µM | FLuc inh counter inactive | GloSensor ctrl 3.5µM
COc1ccc(S(=O)(=O)N2CCc3c(C(=O)Nc4cccc(C)c4)cccc32)cc1	HEK293 tox 18µM, hNpr1 antagonist inconclusive, 3T3 cytotox inconclusive | Npr1 antag conf inconclusive | NPR2 antag inconclusive | FLuc inh counter inactive | GloSensor ctrl inconclusive
CN1CCN(C(=O)c2cn3cc(-c4cccc(C(F)(F)F)c4)sc3n2)CC1	none (no result: hNpr1 antagonist, Luciferase inh)
CO[C@H]1C(=O)N(C2CCN(C(=O)COc3ccccc3)CC2)[C@H]1c1ccncc1	none (no result: hNpr1 antagonist, Luciferase inh)
Fc1ccc2c(c1)nc1n2[C@@H](CNCc2cnc3ccccc3c2)COC1	HEK293 tox inconclusive, hNpr1 antagonist 35µM | Npr1 antag conf 40µM | NPR2 antag inconclusive | FLuc inh counter inactive | GloSensor ctrl 40µM
CC1=C(C(=O)OC(C)C)C(c2ccccc2C)N2C(CC(=O)NCC3CC3)=CSC2=N1 (configuration not stated)	HEK293 tox 10µM, hNpr1 antagonist inconclusive, 3T3 cytotox inconclusive | Npr1 antag conf inconclusive | NPR2 antag inconclusive | FLuc inh counter inactive | GloSensor ctrl inconclusive
CC(C)c1noc(-c2cn(C3CCN(C(=O)c4ccc(F)cc4)C3)nn2)n1 (configuration not stated)	HEK293 tox inconclusive
Cc1ccccc1CC(=O)N1CCC(Oc2ncccc2C(=O)N2CCCCC2)C1 (configuration not stated)	none
Cc1ccc2c(c1)nc1n2[C@@H](CNS(=O)(=O)Cc2ccccc2)COC1	HEK293 tox inconclusive, hNpr1 antagonist 22µM, 3T3 cytotox inconclusive | Npr1 antag conf 35µM | NPR2 antag 35µM | FLuc inh counter inactive | GloSensor ctrl 28µM
COc1ccc(-c2cc(C[C@@H]3CC[C@H](O)[C@@H](CNCc4ccccc4OC)O3)no2)cc1	HEK293 tox 31.6µM, hNpr1 antagonist 28.2µM, Luciferase inh inconclusive, 3T3 cytotox 56.2µM | Npr1 antag conf 31.4µM | NPR2 antag 35.3µM | FLuc inh counter inconclusive | GloSensor ctrl inconclusive
COc1ccc(C2(C(=O)N3CCC(Cc4nc(-c5ccccc5)no4)CC3)CC2)cc1	HEK293 tox inconclusive, hNpr1 antagonist 7.9µM, 3T3 cytotox inconclusive | Npr1 antag conf 7.7µM | NPR2 antag 9.7µM | FLuc inh counter inactive | GloSensor ctrl 9.7µM
Cc1cc(-c2cnc3[nH]cc(CC(=O)NCc4cccnc4)c3c2)ccn1	HEK293 tox inconclusive, 3T3 cytotox inconclusive
O=C(OCc1ccccc1)N1CCCN(c2cc(C3CC(O)C3)ncn2)CC1 (configuration not stated)	HEK293 tox inconclusive, hNpr1 antagonist 8.9µM | Npr1 antag conf 15µM | NPR2 antag 15µM | FLuc inh counter inactive | GloSensor ctrl 14µM
CC(C)c1noc(-c2cn(C3CCN(C(=O)c4ccc(Cl)s4)C3)nn2)n1 (configuration not stated)	HEK293 tox inconclusive, hNpr1 antagonist 8.9µM, 3T3 cytotox inconclusive | Npr1 antag conf 12µM | NPR2 antag 12µM | FLuc inh counter inactive | GloSensor ctrl 14µM
FC(F)(F)c1ccc(O[C@H]2COCCN(c3nc4ccccc4o3)C2)nc1	HEK293 tox 100µM, hNpr1 antagonist 35µM, 3T3 cytotox inconclusive | Npr1 antag conf 40µM | NPR2 antag 35µM | FLuc inh counter inactive | GloSensor ctrl 35µM
O=C1COc2ccc(NCCc3ccccn3)nc2CN1Cc1ccc(C(F)(F)F)cc1	HEK293 tox inconclusive, hNpr1 antagonist inconclusive, 3T3 cytotox inconclusive | Npr1 antag conf inconclusive | NPR2 antag inconclusive | FLuc inh counter inactive | GloSensor ctrl inconclusive
O=C(NC1CCCN(c2ccc3nnc(C4CC4)n3n2)C1)c1ccc(F)cc1 (configuration not stated)	HEK293 tox inconclusive (no result: GPT2 inhibitor, hNpr1 antagonist, Luciferase inh)
O=C(c1cncc(N2CCCC(CCc3cccc(F)c3)C2)n1)N1CCCCC1 (configuration not stated)	HEK293 tox inconclusive, 3T3 cytotox inconclusive
